From the supplement of paper PMC12494721
Structures can show the parent of a compound that is named as a salt.

Columns and labels:
Settings in all cases: incubation time: 27 h, anaerobic, 37 °C;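 for the amine columns active = adjusted P below 0.05 in both replicates with a change the same way and a mean fold change under 0.8 or over 1.25; inactive = the rest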
[1] = system: Clostridium sporogenes DSM 1664; assay: growth (OD595) fold change vs plate DMSO controls (fold change (ratio)); higher = more growth
Outline: (§1)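 The 96-well mGAM cultures had been kept anaerobic for 27 h at 37 °C before being shaken and read at 595 nm. Blank subtraction, compound background correction with 20 µM compound solutions in water, and a calibration factor of 5 turned the readings into OD. Growth is given as the fold change versus the median of plate DMSO controls. Fold changes above 1.5 were set to NA, and the values are means of 2 biological replicates.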

Escherichia coli IAI1 [2] = assay: as above
Outline: as §1

[3] = system: Klebsiella aerogenes DSM 30053; assay: as above
Outline: as §1

[4] = system: Ruminococcus gnavus DSM 108212; assay: as above
Outline: as §1

[5] = system: Klebsiella aerogenes DSM 30053; assay: fold change of Histamine concentration vs plate DMSO controls (fold change (ratio)); higher = more amine produced, active = hit call of the paper (significant change in both replicates, either direction)
Outline: (§2)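 Amines were quantified by LC–triple-quadrupole MS in dynamic MRM mode against external calibration curves, with drift correction within each batch. The samples were whole anaerobic mGAM cultures of four gut bacterial strains, grown for 27 h at 37 °C in 80 µL wells and extracted with cold acetonitrile/methanol with 0.1% formic acid, then centrifuged. Values are reported as fold change over DMSO controls on the same plate. The mean of 2 biological replicates is given.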

[6] = system: Clostridium sporogenes DSM 1664; assay: fold change of Tryptamine concentration vs plate DMSO controls (fold change (ratio)); higher = more amine produced, active = hit call of the paper (significant change in both replicates, either direction)
Outline: as §2

[7] = system: Ruminococcus gnavus DSM 108212; assay: as above
Outline: as §2

Escherichia coli IAI1 [8] = assay: fold change of Putrescine concentration vs plate DMSO controls (fold change (ratio)); higher = more amine produced, active = hit call of the paper (significant change in both replicates, either direction)
Outline: as §2

[9] = system: Klebsiella aerogenes DSM 30053; assay: as above
Outline: as §2

Escherichia coli IAI1 [10] = assay: fold change of Cadaverine concentration vs plate DMSO controls (fold change (ratio)); higher = more amine produced, active = hit call of the paper (significant change in both replicates, either direction)
Outline: as §2

[11] = system: Klebsiella aerogenes DSM 30053; assay: as above
Outline: as §2

[12] = system: Ruminococcus gnavus DSM 108212; assay: fold change of 2-Phenylethylamine concentration vs plate DMSO controls (fold change (ratio)); higher = more amine produced, active = hit call of the paper (significant change in both replicates, either direction)
Outline: as §2

| SMILES | growth [1] | growth (Escherichia coli IAI1 [2]) | growth [3] | growth [4] | fold change of Histamine concentration [5] | fold change of Tryptamine concentration [6] | fold change of Tryptamine concentration [7] | fold change of Putrescine concentration (Escherichia coli IAI1 [8]) | fold change of Putrescine concentration [9] | fold change of Cadaverine concentration (Escherichia coli IAI1 [10]) | fold change of Cadaverine concentration [11] | fold change of 2-Phenylethylamine concentration [12] |
| --- | --- | --- | --- | --- | --- | --- | --- | --- | --- | --- | --- | --- |
| CC(C(=O)O)c1ccc(N2CC=CC2)c(Cl)c1 (stereo unspecified) [Pirprofen] (20 µM) | 1.03 | 1.01 | 0.978 | 0.973 | 1.04 (inactive) | 0.987 (inactive) | 1.06 (inactive) | 1.04 (inactive) | 0.957 (inactive) | 0.95 (inactive) | 0.981 (inactive) | 1.15 (inactive) |
| CC(C)[N+](C)(CCOC(=O)C1c2ccccc2Oc2ccccc21)C(C)C [Propantheline bromide] (20 µM) | 1.03 | 0.986 | 1 | 0.994 | 1 (inactive) | 0.971 (inactive) | 0.96 (inactive) | 1.02 (inactive) | 0.992 (inactive) | 1.01 (inactive) | 0.996 (inactive) | 0.963 (inactive) |
| OC[C@H]1O[C@H](O[C@H]2O[C@H](CO)[C@@H](O)[C@H](O)[C@H]2O)[C@H](O)[C@@H](O)[C@@H]1O [Trehalose dihydrate] (20 µM) | 1 | 1.04 | 1.08 | 1.11 | 0.919 (inactive) | 0.967 (inactive) | 1.06 (inactive) | 1.02 (inactive) | 0.986 (inactive) | 0.988 (inactive) | 1 (inactive) | 1.09 (inactive) |
| CCCN1CCCC[C@H]1C(=O)Nc1c(C)cccc1C [Ropivacaine hydrochloride] (20 µM) | 1.02 | 0.971 | 0.964 | 0.779 | 1.13 (inactive) | 1.13 (inactive) | 1.02 (inactive) | 0.946 (inactive) | 1.04 (inactive) | 1.03 (inactive) | 0.961 (inactive) | 1.01 (inactive) |
| CC[N+](C)(CC)CCOC(=O)C1c2ccccc2Oc2ccccc21 [Methantheline bromide] (20 µM) | 0.956 | 1.01 | 0.979 | 0.897 | 1.05 (inactive) | 0.999 (inactive) | 1.01 (inactive) | 1.04 (inactive) | 1.01 (inactive) | 1.02 (inactive) | 0.984 (inactive) | 1.05 (inactive) |
| N[C@H]1CONC1=O [(S,-) Cycloserine] (20 µM) | 0.942 | 0.968 | 0.982 | 0.975 | 0.94 (inactive) | 0.954 (inactive) | 0.905 (inactive) | 1.02 (inactive) | 1.07 (inactive) | 0.959 (inactive) | 1.05 (inactive) | 0.81 (inactive) |
| C[C@H](O)C(=O)Nc1c(I)c(C(=O)NC(CO)CO)c(I)c(C(=O)NC(CO)CO)c1I [Iopamidol] (20 µM) | 1.2 | 1.02 | 1.05 | 1.25 | 1.04 (inactive) | 1.03 (inactive) | 1.07 (inactive) | 0.979 (inactive) | 0.995 (inactive) | 0.999 (inactive) | 1.01 (inactive) | 1.05 (inactive) |
| Clc1ccc(C(c2ccccc2Cl)C(Cl)Cl)cc1 (stereo unspecified) [Mitotane] (20 µM) | 1.01 | 1.04 | 1.03 | 1.34 | 1.01 (inactive) | 0.997 (inactive) | 1.01 (inactive) | 1.03 (inactive) | 1 (inactive) | 1.03 (inactive) | 1.01 (inactive) | 1.03 (inactive) |
| O=[N+]([O-])c1ccc(O)c2ncccc12 [Nitroxoline] (20 µM) | 1.24 | 0.52 | 0.522 | 0.97 | 0.93 (inactive) | 0.897 (inactive) | 0.693 (active) | 0.496 (active) | 0.894 (inactive) | 1.49 (active) | 0.948 (inactive) | 0.766 (inactive) |
| Nc1ccc(S(=O)(=O)Nc2ccc(Cl)nn2)cc1 [Sulfachloropyridazine] (20 µM) | 1.03 | 0.966 | 1.05 | 0.974 | 0.939 (inactive) | 1.01 (inactive) | 1.04 (inactive) | 0.964 (inactive) | 0.976 (inactive) | 0.962 (inactive) | 1.01 (inactive) | 1.14 (inactive) |
| CC(=O)Nc1ccc(OC(=O)c2ccccc2O)cc1 [Acetaminosalol] (20 µM) | 0.904 | 0.977 | 0.996 | 0.994 | 0.933 (inactive) | 1.06 (inactive) | 0.928 (inactive) | 1.01 (inactive) | 1.01 (inactive) | 1 (inactive) | 0.999 (inactive) | 0.917 (inactive) |
| O=c1[nH]c(=O)n([C@H]2C[C@H](O)[C@@H](CO)O2)cc1F [Floxuridine] (20 µM) | 0.467 | 0.882 | 0.907 | 1.41 | 0.675 (active) | 0.514 (inactive) | 0.748 (active) | 0.593 (active) | 0.903 (inactive) | 0.889 (inactive) | 1.02 (inactive) | 0.884 (inactive) |
| OC[C@H]1OC(O)[C@H](O)[C@H](O)[C@@H]1O (stereo partly drawn) [D-allose] (50 µM) | 1.08 | 0.999 | 0.98 | 1.07 | 0.99 (inactive) | 1.02 (inactive) | 0.896 (inactive) | 1 (inactive) | 1.01 (inactive) | 1.07 (inactive) | 0.993 (inactive) | 0.886 (inactive) |
| CN1CCC(=C2c3ccccc3CCc3cccnc32)CC1 [Azatadine maleate] (20 µM) | 0.968 | 0.983 | 0.994 | 0.99 | 1.05 (inactive) | 1.14 (inactive) | 1.01 (inactive) | 1.34 (inactive) | 1.01 (inactive) | 0.966 (inactive) | 1 (inactive) | 1.03 (inactive) |
| CN(C)CCCC1(c2ccc(F)cc2)OCc2cc(C#N)ccc21 (stereo unspecified) [Citalopram hydrobromide] (20 µM) | 0.923 | 0.992 | 0.994 | 1.08 | 0.919 (inactive) | 0.955 (inactive) | 0.845 (inactive) | 0.927 (inactive) | 1 (inactive) | 0.991 (inactive) | 1.01 (inactive) | 0.788 (inactive) |
| CN1CCCC(n2nc(Cc3ccc(Cl)cc3)c3ccccc3c2=O)CC1 (stereo unspecified) [Azelastine hydrochloride] (20 µM) | 1.05 | 1.05 | 0.95 | 0.57 | 1.13 (inactive) | 0.963 (inactive) | 0.943 (inactive) | 1.03 (inactive) | 1.03 (inactive) | 1.01 (inactive) | 0.976 (inactive) | 0.937 (inactive) |
| CCN(CC)C(=O)Nc1ccc(OCC(O)CNC(C)(C)C)c(C(C)=O)c1 (stereo unspecified) [Celiprolol hydrochloride] (20 µM) | 1.03 | 0.981 | 0.953 | 0.712 | 1.09 (inactive) | 0.988 (inactive) | 1.02 (inactive) | 1 (inactive) | 1.01 (inactive) | 1.02 (inactive) | 0.988 (inactive) | 1.04 (inactive) |
| OCCN1CCN(CCCN2c3ccccc3Sc3ccc(C(F)(F)F)cc32)CC1 [Fluphenazine dihydrochloride] (20 µM) | 1.03 | 1.13 | 1.05 | 0.85 | 0.925 (inactive) | 1.22 (inactive) | 0.878 (inactive) | 1.09 (inactive) | 0.982 (inactive) | 1.11 (inactive) | 1.03 (inactive) | 0.869 (inactive) |
| CN[C@@H]1[C@@H](O[C@H]2O[C@H](CO)[C@@H](N)[C@H](O)[C@H]2O)OC2C[C@@H](N)[C@@H](O[C@H]3[C@H](O)[C@@H](O)[C@H](N)C[C@@H]3N)OC2[C@@H]1O (stereo partly specified) [Apramycin] (20 µM) | 1.18 | 0.982 | 0.996 | 1.03 | 1.05 (inactive) | 0.998 (inactive) | 0.96 (inactive) | 1 (inactive) | 1.05 (inactive) | 1 (inactive) | 1.02 (inactive) | 0.905 (inactive) |
| C#C[C@]1(O)CC[C@H]2[C@@H]3CCC4=CC(=O)CC[C@@H]4[C@H]3CC[C@@]21C [Norethindrone] (20 µM) | 1.09 | 0.973 | 1 | 1.22 | 1.11 (inactive) | 1.01 (inactive) | 1.03 (inactive) | 0.962 (inactive) | 1.03 (inactive) | 0.98 (inactive) | 0.989 (inactive) | 1.04 (inactive) |
| C=C(NC(=O)C(=C)NC(=O)c1csc(C2=N[C@@H]3c4csc(n4)[C@H]4NC(=O)c5csc(n5)[C@H]([C@](C)(O)[C@@H](C)O)NC(=O)[C@H]5CSC(=N5)/C(=C/C)NC(=O)[C@H]([C@@H](C)O)NC(=O)c5csc(n5)[C@]3(CC2)NC(=O)[C@H](C)NC(=O)C(=C)NC(=O)[C@H](C)NC(=O)[C@H]([C@@H](C)CC)N[C@@H]2C=Cc3c([C@H](C)O)cc(nc3[C@H]2O)C(=O)O[C@@H]4C)n1)C(N)=O [Thiostrepton] (20 µM) | 0.00647 | 1.05 | 1.14 | 0.164 | 0.968 (inactive) | 0.033 (active) | 0.0887 (active) | 1.03 (inactive) | 1.03 (inactive) | 1.02 (inactive) | 1.02 (inactive) | 0.084 (active) |
| Cc1ccnc(NS(=O)(=O)c2ccc(N)cc2)n1 [Sulfamerazine] (20 µM) | 0.951 | 1.06 | 1.07 | 1.06 | 0.995 (inactive) | 0.975 (inactive) | 0.995 (inactive) | 1 (inactive) | 0.999 (inactive) | 1.01 (inactive) | 1.02 (inactive) | 0.97 (inactive) |
| CC(C)(C)NCC(O)COc1cccc2c1CC(O)C(O)C2 (stereo unspecified) [Nadolol] (20 µM) | 1.08 | 0.986 | 1.03 | 0.969 | 0.981 (inactive) | 1.08 (inactive) | 1.02 (inactive) | 1.06 (inactive) | 0.988 (inactive) | 1 (inactive) | 1 (inactive) | 0.971 (inactive) |
